The nature of assay [1]: Viability counterscreen for antagonist of constitutive androstane receptor (CAR) against the NCATS DSHEA and TCM libraries (AID 1794837).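 Also: compound exposure lasted 24 h before viability reading; 0% is about no effect.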 A digest of the protocol:
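Cell viability, CellTiter-Fluor, Ex/Em 405/540 nm, 1 h at 37C. HepG2-CYP2B6-hCAR, 2,500 cells/well; cpds + CITCO 48 uM final (antagonist mode), 24 h, 37C/5% CO2.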
Background: Counterscreens check selectivity or assay interference.

A short description of assay [2]: Viability counterscreen for agonist of constitutive androstane receptor (CAR) against the NCATS DSHEA and TCM libraries (AID 1794838). Also: 0% is about no effect. A digest of the protocol:
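Viability by CellTiter-Fluor fluorescence, 405/540 nm, after 1 h at 37C. HepG2-CYP2B6-hCAR cells were exposed 24 h to test substances in presence of 0.75 uM PK11195 (final).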

Assay [3] is described as follows: HepG2 viability counterscreen (readout 2: ATP content) against the NCATS DSHEA and TCM libraries (AID 1794840). Also: 0% is about no effect. The essentials:
(§1)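 1,000 HepG2 cells/well, 4 h attach; compounds ~24 h, 37C/5% CO2. Readout 1: GF-AFC 25 uM final, 30 min, fluorescence 380/510 nm. Readout 2: CellTiter-Glo, 30 min RT, luminescence.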

The nature of assay [4]: HepG2 viability counterscreen (readout 1: protease activity) against the NCATS DSHEA and TCM libraries (AID 1794841).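 Also: cells exposed to compounds for about 24 h before the protease read; 0% is about no effect.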 A digest of the protocol:
as §1

Assay [5] is described as follows: qHTS Counterscreen for compound interference against the NCATS DSHEA and TCM libraries (AID 1919978).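 Also: compounds preincubated with 1 µM D-luciferin or buffer before detection reagent; % of control where 0% means no effect.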 Conditions: firefly luciferase detection reagent interference, luminescence. A digest of the protocol: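 Luminescence counterscreen for detection-kit interference: compounds at 19.5 nM–39.8 uM final, 15 min RT with 1 uM D-luciferin or buffer only; detection reagent added, 30 min RT, then read.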
(In general: qHTS replaces the single test concentration by a dilution series.)

Assay [6] can be described thus: Dual reporter qHTS for agonist of Pregnane X Receptor (hPXR) against the NCATS DSHEA and TCM libraries: Fluorescence readout (AID 1920058). Also: 0% is about no effect. A digest of the protocol:
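Measures viability of the PXR reporter HepG2 line by protease-substrate fluorescence (405/540 nm), taken 1 h after CellTiter-Fluor addition. Substances are tested as concentration series over a ~24 h exposure, with rifampicin as agonist control.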

In assay [7] the target is Nuclear receptor subfamily 1 group I member 2 (Homo sapiens) (UniProt O75469). Nature of the assay: Dual reporter qHTS for antagonist of Pregnane X Receptor (hPXR) against the NCATS DSHEA and TCM libraries: Luminescence Readout (AID 1920060).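 Also: HepG2 cells carrying hPXR luciferase reporter stimulated with rifampicin at 2 µM; 0% is about no effect.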 The essentials: (§2)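 In antagonist mode, 2 uM rifampicin was added to hPXR-Luc HepG2 cells alongside test substances, incubated 24 h at 37 C; luminescence gave reporter activity, and CellTiter-Fluor fluorescence (405/540 nm) gave viability.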
Sequence of Nuclear receptor subfamily 1 group I member 2 (Homo sapiens) (O75469 whole entry, looked up): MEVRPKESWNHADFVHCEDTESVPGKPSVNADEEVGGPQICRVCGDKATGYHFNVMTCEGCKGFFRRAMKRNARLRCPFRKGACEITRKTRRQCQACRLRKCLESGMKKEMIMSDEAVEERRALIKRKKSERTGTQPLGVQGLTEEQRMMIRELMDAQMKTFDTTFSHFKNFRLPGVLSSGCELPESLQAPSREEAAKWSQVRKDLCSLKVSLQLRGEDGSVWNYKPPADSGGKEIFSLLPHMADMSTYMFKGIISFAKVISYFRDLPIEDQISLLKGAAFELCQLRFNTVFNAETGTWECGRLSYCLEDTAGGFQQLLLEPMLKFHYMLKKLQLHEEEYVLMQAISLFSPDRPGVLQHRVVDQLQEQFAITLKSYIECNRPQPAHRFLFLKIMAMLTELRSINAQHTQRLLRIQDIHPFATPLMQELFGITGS

Assay [8] is described as follows: Dual reporter qHTS for antagonist of Pregnane X Receptor (hPXR) against the NCATS DSHEA and TCM libraries: Fluorescence Readout (AID 1920061). Also: 0% is about no effect. The essentials:
as §2

The target of assay [9] is Nuclear receptor subfamily 1 group I member 3 (Homo sapiens) (UniProt Q14994). Nature of the assay: Primary qHTS for agonist of constitutive androstane receptor (CAR) against the NCATS DSHEA and TCM libraries (AID 1794839).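 Also: HepG2 cells expressing human CAR with a CYP2B6 reporter plus PK11195 antagonist; 0% is about no effect.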 A digest of the protocol:
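Luminescence from ONE-Glo luciferase was the agonist read-out in HepG2-CYP2B6-hCAR cells exposed 24 h to test substances. Wells also held the CAR antagonist PK11195 at 0.75 µM final. Viability was by CellTiter-Fluor fluorescence.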

Assay [10] deals with Cytochrome P450 2D6 (Homo sapiens) (UniProt P10635). Nature of the assay: qHTS for inhibitors of CYP2D6 against the NCATS DSHEA and TCM libraries (AID 1919972). Also: % is scaled to controls: 0 for no effect and ±100 for the full control effect. A digest of the protocol:
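Steps: enzyme plus luciferin substrate dispensed; test substances pinned; 15 min RT; 1x NADPH regenerating solution added, 30–45 min RT protected from light; detection reagent, 30 min RT; luminescence measured. Minus-enzyme wells as background.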

Assay [11] addresses Cytochrome P450 1A2 (Homo sapiens) (UniProt P05177). Kind of assay: qHTS for inhibitors of CYPIA2 against the NCATS DSHEA and TCM libraries (AID 1919976). Also: potency is read from the fitted curve at half-maximal effect. A digest of the protocol: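 In this quantitative HTS, inhibition of recombinant human CYP1A2 was measured as loss of luciferin-derived luminescence. Turnover ran 30-45 min at RT after NADPH regeneration solution was added.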

In assay [12] the target is Cytochrome P450 2C9 (Homo sapiens) (UniProt P11712). Kind of assay: qHTS for inhibitors of CYP2C9 against the NCATS DSHEA and TCM libraries (AID 1919973). Also: potency is read from the fitted curve at half-maximal effect. A digest of the protocol: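 Light output from converted D-luciferin reports remaining CYP activity. Compounds preincubate with enzyme and substrate for 15 min; NADPH regeneration (1x final) runs the reaction for 30-45 min.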
Sequence of Cytochrome P450 2C9 (Homo sapiens) (P11712 whole entry, looked up): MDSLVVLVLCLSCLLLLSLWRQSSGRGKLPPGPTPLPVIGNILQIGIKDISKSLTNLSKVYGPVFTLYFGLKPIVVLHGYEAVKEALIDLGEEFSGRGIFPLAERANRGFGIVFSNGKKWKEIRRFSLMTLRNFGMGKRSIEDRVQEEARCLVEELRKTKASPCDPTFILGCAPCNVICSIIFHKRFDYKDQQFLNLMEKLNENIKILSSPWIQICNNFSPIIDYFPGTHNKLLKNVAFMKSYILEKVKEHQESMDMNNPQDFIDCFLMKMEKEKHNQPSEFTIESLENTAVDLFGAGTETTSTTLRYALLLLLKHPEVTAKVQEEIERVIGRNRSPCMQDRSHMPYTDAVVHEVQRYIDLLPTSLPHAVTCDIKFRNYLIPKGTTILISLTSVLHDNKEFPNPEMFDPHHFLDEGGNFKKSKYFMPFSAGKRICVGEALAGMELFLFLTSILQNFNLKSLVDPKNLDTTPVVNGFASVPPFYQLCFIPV

Assay [13] can be described thus: KB-3-1 P-gp reporter qHTS against the NCATS DSHEA and TCM libraries (AID 1919975). Also: 0% is about no effect. A digest of the protocol: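 CellTiter-Glo luminescence viability readout; KB-3-1 parental cells, 500/well, attached ~4 h, then compound for ~72 h, 37C, 5% CO2. Bortezomib intraplate control.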
In assay [14] the target is Nuclear receptor subfamily 1 group I member 2 (Homo sapiens) (UniProt O75469). Kind of assay: Dual reporter qHTS for agonist of Pregnane X Receptor (hPXR) against the NCATS DSHEA and TCM libraries: Luminescence readout (AID 1920059). Also: potency is read from the fitted curve at half-maximal effect. A digest of the protocol: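 Luminescent PXR reporter read (ONE-Glo) after a CellTiter-Fluor viability read, following 24 h, 37C treatment of HepG2 cells stably carrying hPXR-Luc.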

Assay [15] deals with Mitogen-activated protein kinase 10 (Mus musculus) (UniProt Q61831). Nature of the assay: JNK3 AlphaScreen Assay (AID 530; active = well fitted curve in either direction with a large enough effect, not every such curve was filed as active;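 also: kinase came from lysate of stimulated human HepG2 cells; signal reports phosphorylation of biotinylated GST-cJun 1-79 at Ser73 with 10 µM ATP; series mostly up to about 57 µM; % is scaled to controls: 0 for no effect and ±100 for the full control effect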). The essentials:
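Room-temperature AlphaScreen kinase assay; pre-activated HepG2 lysate as JNK3 source, biotin-GST-cJun(1-79) substrate, 10 uM ATP, compound 15 min preincubation.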
(In general: Bead proximity is the source of the signal in Alpha formats.)

Assay [16] is described as follows: Stat Signaling Pathway (AID 446; active = well fitted curve in either direction with a large enough effect, not every such curve was filed as active;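 also: ME-180 cervical cancer cells given 40 pM IL-6 alongside compound; SIE-controlled beta-lactamase reporter measured as 460/530 nm FRET emission ratio; % is scaled to controls: 0 for no effect and ±100 for the full control effect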). A digest of the protocol: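 Reporter line: ME-180 cervical carcinoma, SIE-beta-lactamase. Treatment: compound with 40 pM IL-6, 5 hrs, 37 C, in low-serum OPTI-MEM with 10 mM HEPES pH 7.3. Detection: 460/530 nm fluorescence.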
In assay [17] the target is Glucocorticoid receptor (Homo sapiens) (UniProt P04150). Kind of assay: GR-GFP Redistribution (AID 450;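 active = compounds whose dose series gives a full or clear partial fitted curve of increased nuclear translocation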; also: potency is read from the fitted curve at half-maximal effect). Conditions: U2OS GR-GFP nuclear translocation, laser cytometry, 2 h.
Sequence of Glucocorticoid receptor (Homo sapiens) (P04150 whole entry, looked up): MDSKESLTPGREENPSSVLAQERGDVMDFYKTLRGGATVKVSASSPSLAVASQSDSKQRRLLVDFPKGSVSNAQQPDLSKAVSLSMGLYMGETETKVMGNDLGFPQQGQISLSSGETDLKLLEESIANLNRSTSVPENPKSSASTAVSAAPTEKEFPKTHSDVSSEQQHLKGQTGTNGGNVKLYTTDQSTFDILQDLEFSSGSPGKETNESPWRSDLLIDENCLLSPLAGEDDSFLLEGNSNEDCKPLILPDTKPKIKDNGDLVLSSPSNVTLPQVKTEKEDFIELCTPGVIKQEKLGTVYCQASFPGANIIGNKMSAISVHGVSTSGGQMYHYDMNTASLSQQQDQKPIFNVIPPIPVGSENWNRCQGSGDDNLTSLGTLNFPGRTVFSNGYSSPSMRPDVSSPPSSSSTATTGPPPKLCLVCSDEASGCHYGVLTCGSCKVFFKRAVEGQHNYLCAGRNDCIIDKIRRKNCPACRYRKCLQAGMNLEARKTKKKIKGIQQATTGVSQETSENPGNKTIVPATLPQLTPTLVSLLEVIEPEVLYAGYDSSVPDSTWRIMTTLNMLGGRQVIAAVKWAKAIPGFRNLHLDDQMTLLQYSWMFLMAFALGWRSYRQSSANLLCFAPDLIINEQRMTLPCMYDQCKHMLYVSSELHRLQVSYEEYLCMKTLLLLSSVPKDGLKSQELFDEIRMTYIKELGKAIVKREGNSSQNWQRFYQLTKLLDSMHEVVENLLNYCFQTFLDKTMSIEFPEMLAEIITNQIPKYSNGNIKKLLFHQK
Assay [18] has as its target Dual specificity protein kinase CLK4 (Homo sapiens) (UniProt Q9HAZ1). Nature of the assay: qHTS Assay for Inhibitors of CDC-like Kinase 4 (ADP-FP Assay) (AID 1795).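 Also: recombinant human CLK4 phosphorylating RS repeat peptide at 1 µM ATP; series mostly up to about 50 µM; % is scaled to controls: 0 for no effect and ±100 for the full control effect; nearly all actives have a fitted effect of over 60% in size.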 The essentials:
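FP readout: Orange Transcreener ADP2 tracer (4 nM) plus ADP antibody, read after 30 min at room temperature. Kinase step: 6.25 nM Clk4, 100 uM RS peptide, 1 uM ATP, pH 7.5, 1 h.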

For assay [19], the target named is Ubiquitin carboxyl-terminal hydrolase 1 (Homo sapiens) (UniProt O94782). Nature of the assay: Inhibitors of USP1/UAF1: Pilot qHTS (AID 504865).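 Also: rhodamine fluorescence freed from ubiquitin-rhodamine substrate followed over time; top concentration of the series differs between compounds; % is scaled to controls: 0 for no effect and ±100 for the full control effect; nearly all actives have a fitted effect of over 35% in size.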 The essentials: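 1nM USP1/UAF1 + cpd, 15 min RT; start w/ Ub-Rho 150nM final; kinetic FL 480/540 nm, 6 reads q60 s. Buffer 50mM HEPES pH 7.8, 0.5mM EDTA, 1mM TCEP, 0.01% Tween-20, 0.1 mg/ml BSA.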
Sequence of Ubiquitin carboxyl-terminal hydrolase 1 (Homo sapiens) (O94782 whole entry, looked up): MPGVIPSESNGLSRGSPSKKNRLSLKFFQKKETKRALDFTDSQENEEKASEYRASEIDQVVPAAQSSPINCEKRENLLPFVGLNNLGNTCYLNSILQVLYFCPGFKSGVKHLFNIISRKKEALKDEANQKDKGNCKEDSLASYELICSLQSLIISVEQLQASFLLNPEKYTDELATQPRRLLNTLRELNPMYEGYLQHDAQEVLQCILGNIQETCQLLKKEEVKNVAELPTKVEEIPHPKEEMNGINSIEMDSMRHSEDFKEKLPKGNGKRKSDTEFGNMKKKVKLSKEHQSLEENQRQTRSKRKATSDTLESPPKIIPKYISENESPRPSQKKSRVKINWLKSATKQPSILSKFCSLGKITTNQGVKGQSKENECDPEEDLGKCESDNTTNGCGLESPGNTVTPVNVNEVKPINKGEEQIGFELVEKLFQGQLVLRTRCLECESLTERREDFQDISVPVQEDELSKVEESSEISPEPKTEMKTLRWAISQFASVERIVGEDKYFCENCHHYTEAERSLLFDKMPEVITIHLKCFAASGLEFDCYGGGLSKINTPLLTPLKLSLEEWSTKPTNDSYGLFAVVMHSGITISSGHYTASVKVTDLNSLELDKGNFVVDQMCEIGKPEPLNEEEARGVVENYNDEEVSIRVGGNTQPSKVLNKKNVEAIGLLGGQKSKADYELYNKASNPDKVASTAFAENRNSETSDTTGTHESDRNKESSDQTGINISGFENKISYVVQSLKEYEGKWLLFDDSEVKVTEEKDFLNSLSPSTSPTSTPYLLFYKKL

Among the data in PubChem BioAssay (NCATS) are outcome, max response and Potency values, retold here.

The structures appear in SMILES notation. Unmarked numbers belong to inactive results. Inconclusive results are not listed. Activity calls are given as the source filed them. Unless noted, calls follow the shape of the dose curve; as a rule, active = well fitted curve in the direction sought with a large enough effect; inconclusive = small, poorly fitted or top-dose-only effect, or another doubt; inactive = no such curve, though single readings can be large; an effect the other way counts as inactive or inconclusive. Where only a bound is given, the exact number is not on record here.

Sequence of Cytochrome P450 1A2 (Homo sapiens) (P05177 whole entry, looked up): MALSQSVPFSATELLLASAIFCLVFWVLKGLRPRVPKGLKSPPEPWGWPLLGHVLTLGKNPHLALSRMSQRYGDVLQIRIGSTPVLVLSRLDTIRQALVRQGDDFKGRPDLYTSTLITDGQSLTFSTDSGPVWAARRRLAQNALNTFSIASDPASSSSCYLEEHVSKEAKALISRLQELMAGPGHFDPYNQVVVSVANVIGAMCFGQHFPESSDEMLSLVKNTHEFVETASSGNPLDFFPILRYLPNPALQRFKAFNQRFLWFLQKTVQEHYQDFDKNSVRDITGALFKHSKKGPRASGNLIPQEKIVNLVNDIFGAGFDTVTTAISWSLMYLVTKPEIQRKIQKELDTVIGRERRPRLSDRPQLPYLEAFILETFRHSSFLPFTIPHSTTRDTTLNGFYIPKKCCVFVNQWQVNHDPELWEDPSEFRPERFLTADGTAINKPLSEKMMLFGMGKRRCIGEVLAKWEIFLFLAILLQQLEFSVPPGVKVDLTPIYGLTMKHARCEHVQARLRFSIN
Sequence of Nuclear receptor subfamily 1 group I member 3 (Homo sapiens) (Q14994 whole entry, looked up): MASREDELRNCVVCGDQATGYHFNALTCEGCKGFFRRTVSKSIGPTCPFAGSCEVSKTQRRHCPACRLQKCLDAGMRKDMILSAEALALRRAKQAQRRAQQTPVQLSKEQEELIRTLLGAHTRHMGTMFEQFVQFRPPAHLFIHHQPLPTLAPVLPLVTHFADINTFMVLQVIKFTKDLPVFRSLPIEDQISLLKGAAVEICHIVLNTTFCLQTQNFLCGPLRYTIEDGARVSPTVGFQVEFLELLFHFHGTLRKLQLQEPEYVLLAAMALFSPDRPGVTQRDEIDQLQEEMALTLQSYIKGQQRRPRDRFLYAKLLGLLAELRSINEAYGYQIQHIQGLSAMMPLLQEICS
Sequence of Cytochrome P450 2D6 (Homo sapiens) (P10635 whole entry, looked up): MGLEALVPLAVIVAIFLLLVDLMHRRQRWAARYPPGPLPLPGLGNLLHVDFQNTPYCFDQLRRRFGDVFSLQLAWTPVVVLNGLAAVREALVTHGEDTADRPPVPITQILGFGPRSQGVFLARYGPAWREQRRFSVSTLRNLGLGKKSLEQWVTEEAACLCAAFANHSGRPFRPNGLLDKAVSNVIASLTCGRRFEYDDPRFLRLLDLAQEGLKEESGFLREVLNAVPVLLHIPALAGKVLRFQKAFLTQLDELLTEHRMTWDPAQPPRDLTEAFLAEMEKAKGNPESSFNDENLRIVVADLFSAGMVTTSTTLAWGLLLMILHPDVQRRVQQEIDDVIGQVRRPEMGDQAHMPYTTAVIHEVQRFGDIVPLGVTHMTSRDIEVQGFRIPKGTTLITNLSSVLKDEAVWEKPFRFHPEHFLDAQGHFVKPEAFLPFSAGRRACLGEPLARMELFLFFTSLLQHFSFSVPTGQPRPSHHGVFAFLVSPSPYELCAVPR
Sequence of Dual specificity protein kinase CLK4 (Homo sapiens) (Q9HAZ1 whole entry, looked up): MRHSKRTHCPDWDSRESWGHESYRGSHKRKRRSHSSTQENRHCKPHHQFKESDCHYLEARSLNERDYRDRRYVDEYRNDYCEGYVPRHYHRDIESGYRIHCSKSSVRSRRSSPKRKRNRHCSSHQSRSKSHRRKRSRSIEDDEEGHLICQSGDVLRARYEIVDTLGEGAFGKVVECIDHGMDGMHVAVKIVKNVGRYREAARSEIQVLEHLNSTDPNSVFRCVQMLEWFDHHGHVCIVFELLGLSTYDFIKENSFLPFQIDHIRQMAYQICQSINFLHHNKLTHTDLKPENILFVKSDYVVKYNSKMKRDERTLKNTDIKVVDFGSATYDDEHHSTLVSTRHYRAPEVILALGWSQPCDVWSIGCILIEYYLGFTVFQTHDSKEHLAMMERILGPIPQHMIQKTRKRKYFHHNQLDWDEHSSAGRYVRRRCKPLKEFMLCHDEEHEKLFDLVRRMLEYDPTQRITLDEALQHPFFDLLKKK

`CC1=C2[C@H]([C@@H](C)CC[C@@H]2/C=C(\C)C(=O)O)[C@@H](O)C1`: the call in assay [1], in assay [2], in assay [3], in assay [4], in assay [6] and in assay [7] was inactive. For the same compound, the compound was called inactive in assay [8]. Further, the max response in assay [5] was -1.15%.
Take `CC1=CC[C@H](C(C)C)C=C1`: the compound was classed as inactive in assay [1], in assay [2], in assay [3], in assay [4], in assay [6] and in assay [7]. Besides, the compound was called inactive in assay [8]. Also, the Potency result in assay [9], in assay [10] and in assay [11] was “inactive” in each case. In addition, in assay [5], the max response is 0.517%.
As for `CCCCC/C=C/C(=O)CCc1ccc(O)c(OC)c1`, the result in assay [1], in assay [2], in assay [3], in [4], in [13] and in assay [6] was inactive. For the same compound, the compound was called inactive in assay [7] and in [8]. The Potency entry in assay [9] and in [12] was “inactive” throughout. Also, the results for the Potency in assay [11] and in [14] were 15.8 µM (active) and 31.6 µM (active), respectively. The max response in assay [5] was 4.24%.
For the compound `CC1=C2[C@H](/C=C(\C)C(=O)O)CC[C@@H](C)[C@H]2CC1`, the Potency result in [15], in assay [10], in assay [11] and in [14] was “inactive” each time. Further, the result in assay [1], in [2], in [3], in assay [4], in assay [6] and in assay [7] was inactive. The compound was classed as inactive in assay [8]. Moreover, the max response in assay [5] is 1.69%.
For the compound `O=C(OC[C@H]1O[C@@H](OC(=O)c2cc(O)c(O)c(O)c2)[C@H](OC(=O)c2cc(O)c(O)c(O)c2)[C@@H](OC(=O)c2cc(O)c(O)c(O)c2)[C@@H]1O)c1cc(O)c(O)c(O)c1`, the call in assay [1], in assay [2], in assay [3], in assay [4], in assay [6] and in assay [8] was inactive. Further, the Potency result in [9] and in [14] was “inactive” each time. For the same compound, the Potency in assay [12] is 3.16 µM (active). The max response in assay [5] was -2.07%.
In the case of `C[C@@H]1CC[C@]2(C)CC[C@]3(C)C(=CC(=O)C4[C@@]5(C)CC[C@@H](O)[C@](C)(C(=O)O)C5CC[C@]43C)C2[C@H]1C` (stereo partly specified), the call in assay [1], in assay [2], in assay [3], in [4], in assay [13] and in assay [6] was inactive. Besides, the result in assay [7] and in [8] was inactive. The Potency entry in assay [9], in assay [10] and in assay [14] was “inactive” in each case. In addition, in [5], the max response is 2.52%.
Take `CN(C)C(=O)c1ccc(-c2ccc3ncnc(Nc4ccc(F)cc4)c3c2)cc1`: in [16], the compound was called inactive. In assay [17], the Potency is greater than 46 µM. For the same compound, the Potency result in assay [15] and in [18] was “inactive” each time.
As to `COCCn1c(=O)c(-c2cccs2)nc2cnc(N3CCNCC3)nc21`, in assay [18], the Potency result is “inactive”.
With `CNc1ncncc1-c1ccccc1CN(C)C`, the call in [16] was inactive. Further, the Potency in [17] is greater than 46 µM. For the same compound, the Potency result in assay [15], in [18] and in assay [19] was “inactive” in each case.
On to `Cc1nc2cnc(N3CCOCC3)nc2n(CCc2ccccc2)c1=O`, for which, in assay [16], the result was inactive. Moreover, the Potency in assay [17] is greater than 9.22 µM. Further, the Potency result in [15], in assay [18] and in assay [19] was “inactive” in each case.
